PubChem BioAssay (NCATS)
Inconclusive results are not listed. Calls of active or inactive are those of the source. Calls come from the whole dose curve; as a rule, active = well fitted curve in the direction sought with a large enough effect; inconclusive = small, poorly fitted or top-dose-only effect, or another doubt; inactive = no such curve, though single readings can be large; an effect the other way counts as inactive or inconclusive.

What was measured:
[1] = system: NIH3T3; experiment: qHTS assay to identify novel small-molecules to repurpose for Merkel cell carcinoma treatment (AID 1296009); conditions: MCC and control cell lines, CellTiter-Glo viability, 72 h; at 44.8 µM (top of the series) unless noted; note: nearly all actives have a fitted effect of over 60% in size
In short: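 After compound transfer in DMSO, plates were kept 72 hr at 37 degree celsius. Luminescent ATP signal from CellTiter-Glo served as viability measure, normalized against DMSO and no-cell controls.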

[2] = system: C33A; experiment: Primary qHTS to identify gynecologic anti-cancer compounds using libraries of approved drugs and bioactive compounds (AID 1345084); conditions: Gynecologic cancer cell panel viability, ATPlite luminescence, 48 h; series mostly up to 57.5 µM; note: nearly all actives have a fitted effect of over 55% in size; note: potency is the fitted concentration of half-maximal effect; for activity change, negative = cytotoxicity: % is set by controls: 0 for no effect and ±100 for the full control effect
In short: (§1)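 48 h compound exposure at 37 C, 5% CO2; five-point qHTS. ATPlite luminescence readout of cell ATP.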

[3] = system: CAOV3; experiment: as above; conditions: Gynecologic cancer cell panel viability, ATPlite luminescence, 48 h; series mostly up to 57.5 µM
In short: as §1

[4] = system: CASKI; experiment: as above; conditions: Gynecologic cancer cell panel viability, ATPlite luminescence, 48 h; series mostly up to 57.5 µM
In short: as §1

[5] = system: Es-2; experiment: as above; conditions: Gynecologic cancer cell panel viability, ATPlite luminescence, 48 h; series mostly up to 57.5 µM
In short: as §1

[6] = system: HeLa; experiment: as above; conditions: Gynecologic cancer cell panel viability, ATPlite luminescence, 48 h; series mostly up to 57.5 µM
In short: as §1

COC1CC(OC2CCC3(C=O)C(CCC4C3CCC3(C)C(C5=CC(=O)OC5)CCC43O)C2)OC(C)C1OC1OC(CO)C(O)C(O)C1O (stereo not given)
active: Potency [2] 158 nM | Potency [3] 631 nM | Potency [4] 1120 nM | Potency [5] 355 nM | Potency [6] 282 nM
inactive: outcome [1] inactive [at 17.4 µM]

CC(C)[C@@H](CN1CC[C@@](C)(c2cccc(O)c2)[C@@H](C)C1)NC(=O)[C@H]1Cc2ccc(O)cc2CN1
inactive: outcome [1] | Potency [2] | Potency [3] | Potency [4] | Potency [5] | Potency [6]

N#C[C@@H](O[C@@H]1O[C@H](CO[C@@H]2O[C@H](CO)[C@@H](O)[C@H](O)[C@H]2O)[C@@H](O)[C@H](O)[C@H]1O)c1ccccc1
inactive: outcome [1] inactive [at 17.4 µM] | Potency [2] | Potency [3] | Potency [4] | Potency [5] | Potency [6]

CC12CCC3C(CCC4(O)CC(O)CCC34C=O)C1(O)CCC2C1=CC(=O)OC1 (stereo not given)
active: Potency [2] 1000 nM | Potency [3] 2000 nM | Potency [4] 7080 nM | Potency [5] 1120 nM | Potency [6] 1780 nM
inactive: outcome [1]

C/C=C(\C)C(=O)O[C@H]1[C@H](OC(C)=O)[C@]2(CO)[C@H](O)[C@H](O)[C@]3(C)C(=CCC4[C@@]5(C)CC[C@H](O[C@@H]6O[C@H](C(=O)O)[C@@H](O)[C@H](O[C@@H]7OC[C@H](O)[C@H](O[C@@H]8OC[C@H](O)[C@H](O)[C@H]8O)[C@H]7O)[C@H]6O[C@@H]6O[C@H](CO)[C@@H](O)[C@H](O)[C@H]6O)C(C)(C)C5CC[C@]43C)[C@@H]2CC1(C)C (stereo not given in full)
inactive: outcome [1] inactive [at 9.27 µM] | activity change, negative = cytotoxicity [2] 0.756% [at 6.55 µM] | activity change, negative = cytotoxicity [3] 0.059% [at 6.55 µM] | activity change, negative = cytotoxicity [4] 13.6% [at 6.55 µM] | activity change, negative = cytotoxicity [5] -0.471% [at 6.55 µM] | activity change, negative = cytotoxicity [6] 10.9% [at 6.55 µM]

CO[C@H]1[C@H](O)[C@H](O[C@H]2CC[C@]3(C)C4CC[C@]5(C)[C@H](C6=CC(=O)OC6)CC[C@]5(O)C4CC[C@@H]3C2)O[C@@H](C)[C@@H]1O (stereo not given in full)
active: Potency [2] 89.1 nM | Potency [3] 126 nM | Potency [4] 224 nM | Potency [5] 79.4 nM | Potency [6] 89.1 nM
inactive: outcome [1] inactive [at 17.4 µM]

CC[C@H]1CN2CC[C@H]1C[C@@H]2[C@@H](O)c1ccnc2ccc(OC)cc12
inactive: outcome [1] | Potency [2] | Potency [3] | Potency [4] | Potency [5] | Potency [6]

COC(=O)C1(C)CCC(=O)C2(C)c3c(O)cc(C(C)C)cc3C(O)C(OC(C)=O)C12 (stereo not given)
inactive: outcome [1] inactive [at 17.4 µM] | Potency [2] | Potency [3] | Potency [4] | Potency [5] | Potency [6]

CN1CCC[C@@H]1Cc1c[nH]c2ccc(Nc3ncccc3[N+](=O)[O-])cc12
inactive: outcome [1] | Potency [2] | Potency [3] | Potency [4] | Potency [5] | Potency [6]

C[C@@]12C[C@@H](c3ccoc3)OC(=O)C1CC[C@]1(C)[C@H]2[C@H]2C=C[C@]1(O)C(=O)O2 (stereo not given in full)
inactive: outcome [1] | Potency [2] | Potency [3] | Potency [4] | Potency [5] | Potency [6]

OC1(c2ccc(Cl)cc2)c2ccccc2C2=NCCN21 (stereo not given)
inactive: outcome [1] | Potency [2] | Potency [3] | Potency [4] | Potency [5] | Potency [6]

CC(N)Cc1c[nH]c2ccccc12 (stereo not given)
inactive: outcome [1] | Potency [2] | Potency [3] | Potency [4] | Potency [5] | Potency [6]

CCCN1CCO[C@H]2c3cc(O)ccc3OC[C@@H]21
inactive: outcome [1] | Potency [2] | Potency [3] | Potency [4] | Potency [5] | Potency [6]

O=C(N1CCOCC1)N1CCN(c2ccc(Cl)cc2)CC1
inactive: outcome [1] | Potency [2] | Potency [3] | Potency [4] | Potency [5] | Potency [6]

C=CC(C)(C)c1[nH]c2cccc3c2c1C[C@@H]1[C@@H]3[C@@H](OC(C)=O)[C@H](C)CN1C
inactive: outcome [1] | Potency [2] | Potency [3] | Potency [4] | Potency [5] | Potency [6]

CC[C@H]1CN2CC[C@H]1C[C@H]2[C@H](O)c1ccnc2ccc(OC)cc12
inactive: outcome [1] | Potency [2] | Potency [3] | Potency [4] | Potency [5] | Potency [6]

COC1=CC(=O)O[C@@H](CCc2ccccc2)C1
inactive: outcome [1] | Potency [2] | Potency [3] | Potency [4] | Potency [5] | Potency [6]

C=C[C@H]1[C@H](O[C@@H]2O[C@H](CO)[C@@H](O)[C@H](O)[C@H]2O)OC=C2C(=O)OCC[C@H]21
inactive: outcome [1] | Potency [2] | Potency [3] | Potency [4] | Potency [5] | Potency [6]

COC(=O)C12C(=O)C(C)(O)C(=O)C1(C)C(C)=CC1C34CCC(OC3=O)C(C)(CO)C4CCC12C (stereo not given)
inactive: outcome [1] inactive [at 17.4 µM] | Potency [2] | Potency [3] | Potency [4] | Potency [5] | Potency [6]

Cc1cccc(NC(=O)N[C@@H]2N=C(c3ccccc3)c3ccccc3N(C)C2=O)c1
inactive: outcome [1] | Potency [2] | Potency [3] | Potency [4] | Potency [5] | Potency [6]
